From PubChem BioAssay AID1159580 (chemical genetic matrix, 2015)
In all, about 5,500 compounds went through this assay and about 2,000 (36%) were called active. Not shown: some 18% with an inconclusive outcome. No stated cut-off is given here; in the data, active means normalized growth mostly below about 0.91 (no sharp cut-off); inconclusive means no clear call, values can overlap the other calls; inactive means mostly above about 0.92. This is one part of the list.

Assay: chemical genetic growth profiling, strain panel (AID 1159580);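 further: tested at 20 µM; growth read once vehicle control cultures reached saturation at 30 °C; 1 = growth at the plate median or of vehicle wells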
Conditions: S. cerevisiae deletion strains, growth OD

Measured: normalized growth

N#CCCCCOc1ccc2c(=O)cc(-c3ccccc3)oc2c1
active: locus YPL256C, strain CLN2, stronger effect = lower value 1.15 [resistant]
inactive: locus YAR019C, strain CDC15, stronger effect = lower value 0.99 | locus YBL105C, strain PKC1, stronger effect = lower value 0.978 | locus YBR135W, strain CKS1, stronger effect = lower value 0.977 | locus YBR136W, strain MEC1, stronger effect = lower value 0.977 | locus YBR160W, strain CDC28, stronger effect = lower value 0.977 | locus YDL017W, strain CDC7, stronger effect = lower value 0.988 | locus YDL028C, strain MPS1, stronger effect = lower value 0.981 | locus YDL101C, strain DUN1, stronger effect = lower value 0.972 | locus YDL108W, strain KIN28, stronger effect = lower value 0.977 | locus YDL132W, strain cdc53, stronger effect = lower value 0.971 | locus YDL214C, strain PRR2, stronger effect = lower value 0.946 | locus YDR052C, strain DBF4, stronger effect = lower value 0.989 | locus YDR054C, strain cdc34, stronger effect = lower value 0.988 | locus YDR226W, strain ADK1, stronger effect = lower value 0.977 | locus YDR477W, strain SNF1, stronger effect = lower value 0.959 | locus YER123W, strain YCK3, stronger effect = lower value 0.954 | locus YER133W, strain GLC7, stronger effect = lower value 0.972 | locus YFL009W, strain cdc4, stronger effect = lower value 0.979 | locus YFL029C, strain CAK1, stronger effect = lower value 0.989 | locus YFR003C, strain YPI1, stronger effect = lower value 0.981 | locus YFR019W, strain FAB1, stronger effect = lower value 0.961 | locus YFR028C, strain CDC14, stronger effect = lower value 0.974 | locus YGR040W, strain KSS1, stronger effect = lower value 0.94 | locus YGR052W, strain FMP48, stronger effect = lower value 0.972 | locus YGR092W, strain DBF2, stronger effect = lower value 0.938 | locus YHR030C, strain SLT2, stronger effect = lower value 1.08 | locus YHR079C, strain IRE1, stronger effect = lower value 1.08 | locus YHR082C, strain KSP1, stronger effect = lower value 1.07 | locus YHR205W, strain SCH9, stronger effect = lower value 0.976 | locus YIL147C, strain SLN1, stronger effect = lower value 0.974 | locus YJL095W, strain BCK1, stronger effect = lower value 0.933 | locus YJL128C, strain PBS2, stronger effect = lower value 0.938 | locus YJL157C, strain FAR1, stronger effect = lower value 0.971 | locus YJR016C, strain ILV3, stronger effect = lower value 0.967 | locus YJR066W, strain TOR1 (second series), stronger effect = lower value 0.914 | locus YJR066W, strain TOR1, stronger effect = lower value 1.04 | locus YKL048C, strain ELM1, stronger effect = lower value 0.966 | locus YKL067W, strain YNK1, stronger effect = lower value 0.956 | locus YKL101W, strain HSL1, stronger effect = lower value 0.936 | locus YKL193C, strain SDS22, stronger effect = lower value 0.969 | locus YKL203C, strain TOR2, stronger effect = lower value 1.01 | locus YLR113W, strain HOG1, stronger effect = lower value 0.955 | locus YLR133W, strain CKI1, stronger effect = lower value 0.965 | locus YLR403W, strain SFP1, stronger effect = lower value 0.921 | locus YML070W, strain DAK1, stronger effect = lower value 0.956 | locus YMR001C, strain CDC5, stronger effect = lower value 0.978 | locus YMR205C, strain PFK2 (second series), stronger effect = lower value 0.967 | locus YMR277W, strain FCP1, stronger effect = lower value 0.976 | locus YNL006W, strain LST8, stronger effect = lower value 0.987 | locus YNL020C, strain ARK1, stronger effect = lower value 0.956 | locus YNL161W, strain CBK1, stronger effect = lower value 0.98 | locus YNL183C, strain NPR1, stronger effect = lower value 1.02 | locus YNL207W, strain RIO2, stronger effect = lower value 0.965 | locus YNL222W, strain SSU72, stronger effect = lower value 0.982 | locus YNL307C, strain MCK1 (second series), stronger effect = lower value 0.927 | locus YOL078W, strain AVO1, stronger effect = lower value 0.972 | locus YOL136C, strain PFK27, stronger effect = lower value 0.919 | locus YOR061W, strain CKA2, stronger effect = lower value 0.961 | locus YOR119C, strain RIO1, stronger effect = lower value 1.01 | locus YOR231W, strain MKK1, stronger effect = lower value 0.964 | locus YOR329C, strain SCD5, stronger effect = lower value 0.984 | locus YPL031C, strain PHO85, stronger effect = lower value 0.968 | locus YPL153C, strain RAD53, stronger effect = lower value 0.953 | locus YPL204W, strain HRR25, stronger effect = lower value 0.943 | locus YPL209C, strain IPL1, stronger effect = lower value 0.982 | locus YPR025C, strain CCL1, stronger effect = lower value 0.982 | locus YPR106W, strain ISR1, stronger effect = lower value 0.983 | locus YPR111W, strain DBF20, stronger effect = lower value 0.961 | strain NNK1, stronger effect = lower value 0.975 | strain TSCII, stronger effect = lower value 0.976
